Compound activity deposited in PubChem by several laboratories.
PostGolgi ctrl = growth of the yeast control strain, post-Golgi counter-screen. AID 738. efflux-deficient yeast background strain, growth absorbance A615, 16 h. inhibition, % at 10 µM. 98,000 tested, 5% active
CYP2C19 inh = inhibitors of human CYP2C19; CYP2C19 Supersomes, luciferin-H EGE luminescence, 30 min; inhibition, % at 5 µM; 96,000 tested, 21% active;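 active = CYP2C19 inhibition above a set limit at 5 µM in the primary screen, cut at about 50% in these data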;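 note: plate controls were negative control wells for no effect and 2.5 mM tranylcypromine positive control for full effect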
PostGolgi yeast = growth inhibition of a yeast mutant, post-Golgi transport screen; post-Golgi transport phenotypic cell assay; 98,000 tested, 0.9% active; AID 739; inhibition, % at 10 µM;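 note: yeast cells grown in 1536-well plates; yeast grown about 18 h at 30C before absorbance read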
CYP2C9 act = CYP2C9 (human) activation; recombinant CYP2C9, luciferin-H conversion, luminescence; hits give high values; factor 1 = untreated enzyme, 0 = blocked; activation factor at 5 µM; 96,000 tested, 1.4% active; AID 1024;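 active = activation factor of 2 or more for CYP2C9 at a 5 µM dose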;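 note: 0 = sulfaphenazole-blocked wells and 1 = vehicle-only wells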
Target sequence (P11712 whole entry, looked up): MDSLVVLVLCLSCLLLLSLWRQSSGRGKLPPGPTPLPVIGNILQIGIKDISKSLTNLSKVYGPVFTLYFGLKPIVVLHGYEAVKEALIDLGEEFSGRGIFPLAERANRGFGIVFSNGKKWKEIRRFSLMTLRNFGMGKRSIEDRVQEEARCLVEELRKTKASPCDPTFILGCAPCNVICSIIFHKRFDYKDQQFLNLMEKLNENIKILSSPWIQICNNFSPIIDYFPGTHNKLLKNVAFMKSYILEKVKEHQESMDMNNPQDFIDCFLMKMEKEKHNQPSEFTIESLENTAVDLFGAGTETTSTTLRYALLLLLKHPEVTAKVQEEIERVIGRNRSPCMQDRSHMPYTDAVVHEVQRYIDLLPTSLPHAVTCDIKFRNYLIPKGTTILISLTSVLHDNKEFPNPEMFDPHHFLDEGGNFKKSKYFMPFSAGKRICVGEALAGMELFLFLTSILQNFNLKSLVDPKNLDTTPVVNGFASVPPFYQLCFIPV
CYP2C9 inh = blocks human cytochrome P450 2C9 | P11712 | CYP2C9 Supersomes, luciferin-H conversion, luminescence | inhibition, % at 5 µM | 96,000 tested, 20% active;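 active = blocking of liver enzyme CYP2C9 beyond about 50% at 5 µM, limit read from the data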
CYP2C19 activ = activators of human cytochrome P450 2C19 | recombinant CYP2C19, luciferin-H EGE luminescence; hits give high values; 0 = fully inhibited enzyme, 1 = untreated enzyme | activation factor at 5 µM | 96,000 tested, under 10 active | AID 1025;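 active = activation factor of at least 2 at 5 µM in the primary screen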;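 note: 0 = wells with 2.5 mM tranylcypromine and 1 = vehicle-only wells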
Active calls of the source: *; . = no result given. Only some compounds are listed: those with a hit (about 32% of all), similar ones and a draw of the others. Cut-off read from the data, not from the text of the source, unless noted: active = inhibition above about 30%; inactive = the rest.

SMILES	PostGolgi ctrl	CYP2C19 inh	PostGolgi yeast	CYP2C9 act	CYP2C9 inh	CYP2C19 activ
O=C(OCC(=O)N1CCc2ccccc21)c1ccccc1	2	25	0	0.9	6	0.8
N#Cc1c(NC(=O)c2ccc(Cn3cc(Br)cn3)o2)sc2c1CCCCC2	35*	-7	2	1.2	-25	1.1
CCN1CCN(C(c2ccc(OC)cc2)C(O)C(=O)c2c[nH]c3ccccc23)CC1 (stereo not drawn)	15	14	-3	1	-5	0.9
CCOc1ccc(C(C)(C)C)cc1S(=O)(=O)N1CCOCC1	8	68*	-9	0.5	50*	0.3
CCCN1Cc2cccc(C(=O)NC(C)c3cccs3)c2C1=O (stereo not drawn)	10	23	4	0.7	30	0.8
CCSc1nnc(NC(=O)c2nc(-c3ccccc3)n(-c3ccccc3)n2)s1	16	55*	2	0.1	92*	0.5
CS(=O)(=O)N1CCN(C/C=C/c2ccccc2)CC1	5	38	-5	0.9	8	0.6
COc1ccc(S(=O)(=O)NCc2cn3c(C)csc3n2)cc1F	0	5	-2	1	3	1
O=S(=O)(NCCOc1ccccc1)c1ccc2ccccc2c1	-4	2	-13	2.1*	-105	1
COc1ccccc1S(=O)(=O)Cc1ccc(C(=O)NCCN2CCCCCC2)o1	12	-17	3	1.1	-7	1.2
Cc1ccc(N(C)C(=O)N2CCN(c3ccccn3)CC2)cc1	16	21	-4	0.5	53*	0.8
CC(C)Oc1ccc(C(CC(=O)NCc2ccco2)c2ccccc2)cc1 (stereo not drawn)	6	61*	-1	0.3	68*	0.4
CCn1c(SCc2cccc(C)c2)nnc1-c1ccc(C)cc1	17	86*	-2	0.9	10	0.1
C=CCOC(=O)COc1ccc2c(C)c(CC)c(=O)oc2c1	7	64*	1	1	-4	0.4
CCn1c(=N)n(CC(O)COc2cccc(C)c2)c2ccccc21 (stereo not drawn)	4	13	-4	1.1	-14	0.9
CS(=O)(=O)N1CCC(C(=O)Nc2ccc3c(c2)OCCO3)CC1	17	-1	1	1.1	-7	1
COC(=O)c1ccccc1NC(NC(=O)c1ccco1)C(=O)c1ccccc1 (stereo not drawn)	4	-10	8	0.9	7	1.1
CCOC(=O)c1cc(-c2ccccc2)nc2c1c(C)nn2-c1ccccn1	42*	-7	-3	1.2	-22	1.1
COc1ccc(N(CC(=O)NCc2ccco2)S(=O)(=O)c2ccc(OC)c(OC)c2)cc1	-10	100*	1	0.5	45	0
COc1ccc(-n2nc3cc(C)c(NC(=O)CC(C)C)cc3n2)cc1	0	-6	-1	1	-4	1.1
C=CCn1c(N)c(C(=O)NC2CCCCC2)sc1=S	1	35	11	0.6	36	0.7
O=C(NC12CC3CC(CC(C3)C1)C2)C1CC(=O)N(c2ccc(Br)cc2)C1 (stereo not drawn)	2	-3	3	0.8	19	1
Cc1cccc(-c2oc(C)c(C)[n+]2[O-])c1	-1	8	-4	1.1	-6	0.9
CCCCn1c(SCc2cc(=O)[nH]c3ccccc23)nc2c1c(=O)n(C)c(=O)n2C	.	14	.	0.8	16	0.9
Cc1csc2nc(CCNS(=O)(=O)c3ccc4c(c3)OCCO4)cn12	0	62*	-3	1.5	-52	0.4
SMILES	PostGolgi ctrl	CYP2C19 inh	PostGolgi yeast	CYP2C9 act	CYP2C9 inh	CYP2C19 activ
O=C(N1CCOCC1)N1CCC(c2nc(-c3ccc(S(=O)(=O)N4CCOCC4)cc3)no2)CC1	20	12	-1	0.9	8	0.9
O=C(NNC(=O)C1CC(c2cccnc2)=NO1)Nc1cccc(F)c1 (stereo not drawn)	2	-15	-7	1.1	-11	1.2
CCOC(=O)c1ccc(NC(=S)Nc2ccccn2)cc1	1	8	8	1.1	-6	0.9
CNC(=O)C1CC(=O)N(CCCc2ccccc2)C(=Nc2ccccc2)S1 (stereo not drawn)	14	65*	-2	0.4	56*	0.4
O=C(COC(=O)c1ccc(S(=O)(=O)NCc2ccco2)cc1)Nc1ccccc1OC(F)F	-9	5	2	0.2	76*	1
COC(=O)c1ccccc1NC(=O)CSc1nnnn1C1CCCCC1	30	6	5	0.7	35	0.9
Cc1ccc(S(=O)(=O)NCC(=O)OCC(=O)Nc2ncc(Cl)cc2Cl)cc1	4	26	-22	0.9	13	0.7
O=C(CC1Sc2ccccc2NC1=O)Nc1cccc(C(=O)O)c1 (stereo not drawn)	17	-10	-1	0.8	16	1.1
Cc1csc(-c2cnn(-c3ccccc3)c2NC(=O)c2cccc(C(F)(F)F)c2)n1	34*	22	25	0.5	48	0.8
COCC(C)n1c(C)cc(C(=O)COC(=O)c2c(NC(C)=O)sc(C)c2C)c1C (stereo not drawn)	.	2	.	0.9	13	1
COC(=O)c1ccc(NC(=O)CSCc2ccccc2C)cc1	4	94*	1	0.1	92*	0.1
CCCSc1nc(N)c(C#N)c(-c2ccc(C)cc2)c1C#N	2	0	12	0.9	13	1
O=C(c1cc(-c2ccccc2)nc2ccccc12)N1N=C(C(F)F)CC1(O)C(F)F (stereo not drawn)	4	82*	10	0	100*	0.2
CN(Cc1ccccc1)C(=O)N[C@@H](Cc1ccccc1)C(=O)O	3	-4	-2	1.1	-12	1
COCCCNC(=O)C1CCCCN1S(=O)(=O)c1ccc(F)cc1 (stereo not drawn)	-3	10	9	0.9	6	0.9
CCn1c(SCC(=O)NCc2cccs2)nnc1-c1cccs1	2	36	0	0.9	9	0.6
C=C(C)CSc1nc2nc(C)c(Br)cc2[nH]1	5	55*	-10	0.6	40	0.4
Cc1nc(NC(=O)COc2ccccc2)sc1C(=O)Nc1ccccc1	-10	33	-10	0.5	47	0.7
Cn1nnnc1SCc1cccc(CSc2nnnn2C)n1	6	98*	6	1	-2	0
CC(C)(O)C#Cc1ccccc1C(=O)NC(CC(N)=O)C(=O)O (stereo not drawn)	8	-4	-6	1.1	-8	1
Cc1ccc(-c2n[nH]c3c2CCC3)cc1	14	66*	-4	0.6	43	0.3
O=C(c1ccc(Br)o1)N1CCN(Cc2ccc3c(c2)OCO3)CC1	-3	90*	11	0.4	62*	0.1
CC(C)CC(=O)N1CCN(Cc2cccc(F)c2)CC1	-1	59*	1	1	-4	0.4
